Among the test systems are SR leukemia; RPMI-8226 leukemia; OVCAR-8 ovarian; OVCAR-5 ovarian; OVCAR-4 ovarian; SK-OV-3 ovarian; IGROV1 ovarian; OVCAR-3 ovarian; HS 578T breast; NCI/ADR-RES ovarian.
Common to all, as to assay: NCI-60 one-dose screen, 48 h (100 = growth as untreated, 0 = no growth, -100 = all killed)
Holding throughout (conditions): 10 µM unless noted

Where “and” joins values, the source holds several entries; their conditions need not be identical. Equal entries are not always repeated. About 83,000 compounds went through this panel and 20% of them were active in at least one assay; those are over-represented in the sample as a whole.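 Compound tested at a single concentration for 48 hours in 96-well plates; a percent growth value below 10 was scored as active.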 Calls of active or inactive are those of the source.

Consider `O=C1OC(C(O)C(O)CO)C(O)=C1O` (configuration not stated), for which the growth in the assay on SR leukemia was 103% (inactive) and 107% (inactive); in the assay with RPMI-8226 leukemia, 98.1% (inactive) and 105% (inactive); with OVCAR-8 ovarian, 102% (inactive) and 105% (inactive); with OVCAR-5 ovarian it was 94.6% (inactive) and 96.4% (inactive); in the assay with OVCAR-4 ovarian it was 106% (inactive) and 112% (inactive); in the assay with SK-OV-3 ovarian it was 114% (inactive) and 92.9% (inactive). Besides, the growth is 111% (inactive) in the assay with IGROV1 ovarian; 115% (inactive) and 109% (inactive) in the assay on OVCAR-3 ovarian; 120% (inactive) and 119% (inactive) with HS 578T breast.
With `Cc1cc2ccccc2cn1`, the growth was 109% (inactive) in the assay with SR leukemia; 100% (inactive) and 114% (inactive) in the assay with RPMI-8226 leukemia; 102% (inactive) in the assay on OVCAR-8 ovarian; 107% (inactive) with OVCAR-5 ovarian; 108% (inactive) and 90.4% (inactive) in the assay on OVCAR-4 ovarian; 108% (inactive) and 103% (inactive) in the assay with SK-OV-3 ovarian. Further, the growth was 144% (inactive) with IGROV1 ovarian; 112% (inactive) and 111% (inactive) in the assay on OVCAR-3 ovarian; 113% (inactive) and 144% (inactive) with HS 578T breast.
As to `Cn1cnc([N+](=O)[O-])c1Sc1ncn[nH]1`, the growth was 126% (inactive) with SR leukemia; 73.8% (inactive) in the assay on OVCAR-8 ovarian; 116% (inactive) with OVCAR-5 ovarian; 95.5% (inactive) in the assay on OVCAR-4 ovarian; 115% (inactive) in the assay with SK-OV-3 ovarian; 105% (inactive) with IGROV1 ovarian. In addition, the growth with OVCAR-3 ovarian and in the assay on HS 578T breast was 119% (inactive) each time.
Take `CC(C)NC(=O)N/C=C(\C#N)C(N)=O`: the growth in the assay with SR leukemia was 100% (inactive); in the assay with RPMI-8226 leukemia, 116% (inactive); with OVCAR-8 ovarian, 109% (inactive); in the assay with OVCAR-5 ovarian, 92.5% (inactive); in the assay on OVCAR-4 ovarian, 105% (inactive); in the assay on SK-OV-3 ovarian it was 104% (inactive). The growth with IGROV1 ovarian is 102% (inactive); in the assay on OVCAR-3 ovarian, 105% (inactive); in the assay with HS 578T breast, 108% (inactive); with NCI/ADR-RES ovarian it was 100% (inactive).
`CCCCCCCCCCCCCCCCC(C(=O)O)C(O)(CC(=O)O)C(=O)O` (configuration not stated): the growth with SR leukemia is 90.8% (inactive) and 1.12% (active); in the assay on RPMI-8226 leukemia it was 104% (inactive) and -25.5% (active); with OVCAR-8 ovarian it was 111% (inactive); with OVCAR-5 ovarian, 109% (inactive) and -56.6% (active); in the assay with OVCAR-4 ovarian, 108% (inactive) and 21.3% (inactive); in the assay with SK-OV-3 ovarian, 98.3% (inactive) and 36.1% (inactive). Moreover, the growth in the assay with IGROV1 ovarian is 109% (inactive) and -21.4% (active); in the assay on OVCAR-3 ovarian it was 111% (inactive) and -3.72% (active); with NCI/ADR-RES ovarian it was 111% (inactive) and 89.7% (inactive).
As for `CC(=O)Nc1ccc(S(N)(=O)=O)cc1`, the growth with SR leukemia is 117% (inactive) and 105% (inactive); in the assay with RPMI-8226 leukemia, 95.6% (inactive) and 111% (inactive); in the assay on OVCAR-8 ovarian it was 99.5% (inactive) and 97.6% (inactive); in the assay on OVCAR-5 ovarian, 106% (inactive) and 102% (inactive); in the assay on OVCAR-4 ovarian, 99.4% (inactive) and 105% (inactive); with SK-OV-3 ovarian, 95.4% (inactive) and 99.8% (inactive). The growth was 99.5% (inactive) and 97.1% (inactive) with IGROV1 ovarian; 110% (inactive) and 116% (inactive) in the assay with OVCAR-3 ovarian; 96.3% (inactive) and 113% (inactive) in the assay with HS 578T breast; 102% (inactive) and 104% (inactive) in the assay with NCI/ADR-RES ovarian.
Turning to `N#CC(C#N)N=Nc1ccc(Cl)cc1`, the growth with SR leukemia is 53.7% (inactive); in the assay on OVCAR-8 ovarian it was 62.1% (inactive); in the assay on OVCAR-5 ovarian, 72.6% (inactive); in the assay on OVCAR-4 ovarian, 10.1% (inactive); in the assay on SK-OV-3 ovarian, 45.8% (inactive); in the assay on IGROV1 ovarian, 69.4% (inactive). The growth in the assay on OVCAR-3 ovarian is 15.2% (inactive); with HS 578T breast, 81.8% (inactive); in the assay on NCI/ADR-RES ovarian, 72.2% (inactive).
On to `O=C1C=C(Nc2ccccc2)c2ccccc2C1=O`, for which the growth in the assay with SR leukemia was 84.5% (inactive); in the assay with RPMI-8226 leukemia it was 52.7% (inactive) and 87.3% (inactive); in the assay on OVCAR-8 ovarian, 31.7% (inactive) and 94.3% (inactive); in the assay on OVCAR-5 ovarian it was 90.2% (inactive) and 109% (inactive); with OVCAR-4 ovarian, 44.4% (inactive) and 82.5% (inactive); with SK-OV-3 ovarian, 108% (inactive) and 90.9% (inactive). Also, the growth with IGROV1 ovarian is 65.5% (inactive) and 85.3% (inactive); in the assay with OVCAR-3 ovarian, 6.63% (active) and 35.4% (inactive); in the assay on HS 578T breast it was 94.8% (inactive) and 88.6% (inactive); in the assay on NCI/ADR-RES ovarian it was 25.1% (inactive) and 91.4% (inactive).
On to `N#CC(C#N)N=Nc1cc(Cl)ccc1Cl`, for which the growth with SR leukemia was 106% (inactive); with RPMI-8226 leukemia, 95.2% (inactive); in the assay on OVCAR-8 ovarian it was 90% (inactive); with OVCAR-5 ovarian, 97.4% (inactive); in the assay on OVCAR-4 ovarian, 98.9% (inactive); with SK-OV-3 ovarian, 99.2% (inactive). In addition, the growth with OVCAR-3 ovarian is 106% (inactive); with HS 578T breast, 116% (inactive).
Take `NC(=O)NCCCC(N)C(=O)O` (configuration not stated): the growth in the assay on SR leukemia is 84% (inactive); in the assay with RPMI-8226 leukemia, 96.5% (inactive); with OVCAR-8 ovarian, 98% (inactive); in the assay on OVCAR-5 ovarian it was 113% (inactive); in the assay on OVCAR-4 ovarian, 112% (inactive); with SK-OV-3 ovarian, 100% (inactive). Moreover, the growth was 91.5% (inactive) in the assay on IGROV1 ovarian, 106% (inactive) with OVCAR-3 ovarian, 106% (inactive) in the assay on HS 578T breast and 102% (inactive) with NCI/ADR-RES ovarian.
Consider `CN(C)CC1CCCCCC(CN(C)C)C1=O` (configuration not stated), for which the growth is 5.93% (active) with SR leukemia; 13.1% (inactive) with RPMI-8226 leukemia; 80.3% (inactive) in the assay on OVCAR-8 ovarian; 146% (inactive) in the assay on OVCAR-5 ovarian; 79% (inactive) in the assay on OVCAR-4 ovarian; 107% (inactive) in the assay on SK-OV-3 ovarian. Further, the growth in the assay with IGROV1 ovarian is 34.2% (inactive); with OVCAR-3 ovarian, -12.7% (active); with HS 578T breast it was 85.8% (inactive); with NCI/ADR-RES ovarian it was 88.3% (inactive).
Regarding `CC1=C/C(O)CC(=O)Cc2nc(co2)C(=O)N2CCC=C2C(=O)OC(C(C)C)C(C)/C=C\C(=O)NC/C=C\1` (configuration not stated), the growth in the assay with SR leukemia is 17.9% (inactive); in the assay on RPMI-8226 leukemia it was 60.7% (inactive); in the assay with OVCAR-8 ovarian it was 74% (inactive); in the assay on OVCAR-5 ovarian it was 94.8% (inactive); with OVCAR-4 ovarian, 78.5% (inactive); in the assay on SK-OV-3 ovarian, 119% (inactive). For the same molecule, the growth in the assay with IGROV1 ovarian is 3.64% (active); in the assay on OVCAR-3 ovarian, 85% (inactive); with HS 578T breast, 63.4% (inactive); in the assay with NCI/ADR-RES ovarian, 109% (inactive).

(Values after PubChem BioAssay (NCI).)
